Measurements from PubChem BioAssay (NCI).
Compounds without any hit were thinned out: in the full panel of roughly 79,000, 15% have a hit. A number with no mark means an inactive call. The source made the active and inactive calls. Cut-off read from the data, not from the text of the source: active = growth inhibition above about 70%; inactive = the rest.

Assays:
[1] = NCI Yeast Anticancer Drug Screen. Data for the rad50 strain (AID 155);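 note: 0% = growth of vehicle-only cultures of the same strain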; details: S. cerevisiae rad50 strain growth inhibition, active compounds read high
Outline: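 Relative growth inhibition (compound vs vehicle) was measured in yeast with a defined repair-gene alteration.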

[2] = NCI Yeast Anticancer Drug Screen. Data for the mec2-1 strain (AID 157); details: S. cerevisiae mec2-1 strain, active compounds read high
Outline: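 Cells of the genetically defined mec2-1 yeast strain are incubated with test compound. Inhibition of growth is calculated against vehicle-treated controls.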

[3] = NCI Yeast Anticancer Drug Screen. Data for the sgs1 mgt1 strain (AID 161);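 note: 0% = growth of cultures given vehicle only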; details: S. cerevisiae sgs1 mgt1 strain, active compounds read high
Outline: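 Mutant yeast exposed to compound; growth scored against vehicle-only wells.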

[4] = NCI Yeast Anticancer Drug Screen. Data for the cln2 rad14 strain (AID 165);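 note: 0% = growth equal to vehicle treated cultures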; details: S. cerevisiae cln2 rad14 strain, active compounds read high
Outline: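 The screen exposed genetically defined yeast (cln2 rad14) to test compounds and scored growth inhibition relative to vehicle-treated controls.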

[5] = NCI Yeast Anticancer Drug Screen. Data for the bub3 strain (AID 167); details: S. cerevisiae bub3 mutant strain, active compounds read high
Outline: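 Screening used yeast with an engineered genetic alteration affecting cell cycle control. Compound-exposed cultures were compared with vehicle cultures, and reduced growth was taken as inhibition.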

[6] = NCI Yeast Anticancer Drug Screen. Data for the mlh1 rad18 strain (AID 175); details: S. cerevisiae mlh1 rad18 strain growth inhibition, active compounds read high
Outline: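 Compound-treated yeast growth, normalised to vehicle controls. Strain bears defined DNA repair mutations.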

[7] = at 5.0 µM (retest, dose inferred, filed as 0.5)
[8] = at 50.0 µM (retest, dose inferred, filed as 5.0)

Compound | growth inhibition [1, 7] [%] | growth inhibition [1, 8] | growth inhibition ([1]; at 50.0 µM) | growth inhibition [2, 7] [%] | growth inhibition [2, 8] | growth inhibition ([2]; at 50.0 µM) | growth inhibition [3, 7] [%] | growth inhibition [3, 8] | growth inhibition ([3]; at 50.0 µM) | growth inhibition [4, 7] [%] | growth inhibition [4, 8] | growth inhibition ([4]; at 50.0 µM) | growth inhibition [5, 7] [%] | growth inhibition [5, 8] | growth inhibition ([5]; at 50.0 µM) | growth inhibition [6, 7] [%] | growth inhibition [6, 8] | growth inhibition ([6]; at 50.0 µM)
CS(=O)(=O)OCCN(CCOS(C)(=O)=O)c1ccc(C=Nc2ccc3ccccc3c2)c(Cl)c1 | 5 | 22% | 10.4% | -203 | -3% | 23.1% | 3 | 14% | 34% | 11 | -9% | 35.4% | 0 | -9% | 5.85% | 7 | 34% | 66%
CCOC(=O)/C(C#N)=C\c1cccc2ccccc12 | 13 | 57% | 84% (active) | 1 | 91% (active) | 92.3% (active) | 5 | 75% (active) | 91.8% (active) | -17 | 27% | -12.4% | -4 | 40% | 96.2% (active) | -2 | 94% (active) | 95.7% (active)
Cc1occc1C(=S)Nc1ccc(Cl)c(COC(C)(C)C)c1 | 26 | 74% (active) | 78.9% (active) | 6 | 74% (active) | 84.3% (active) | 17 | 84% (active) | 85.7% (active) | 22 | 86% (active) | 84.8% (active) | 26 | 90% (active) | 86.2% (active) | 19 | 85% (active) | 78.5% (active)
Brc1ccc(-c2c3ccccc3cc3c2ccc2ccccc23)cc1 | 1 | -14% | 42.9% | 1 | -10% | 30.2% | 2 | 1% | 47.8% | -2 | -24% | 74.5% (active) | -5 | 26% | 38.1% | -4 | -9% | 47.1%
Cc1ccc(/C=C2\CCCC(CN3CCCCC3)C2=O)cc1 (stereo not given) | 23 | 99% (active) | 75% (active) | 34 | 99% (active) | 83% (active) | 30 | 99% (active) | 87.8% (active) | 45 | 98% (active) | 73.3% (active) | 37 | 99% (active) | 89.3% (active) | 32 | 99% (active) | 90% (active)
